Results on 20 molecules are retold here after publication PMC12136788.

First the molecules themselves.
B1: chr10:128104542:128104643:-|CDS|ENSG00000148773|msi1|total|mutant (ssRNA)
RNA: GGGAGUUCUACAGUCCGACGAUCAAGUGAUGAGAAAAAUAUCAACACAUUUGUGGAAACUCCAGUGCAGAAACUGGACCUGCCCGGAAAUUUACCUGGCAGCAAGAGACAGCCACAGACUCCUAAGGAAAAGGCUGAGGCUCUCAACAGAGGAUUGAGCAUCA
B2: chr4:138167974:138168075:-|3pUTR|ENSG00000151012|msi1|total|mutant (ssRNA)
RNA: GGGAGUUCUACAGUCCGACGAUCCACAAAAUCUGCAUUGUCCAUGUGAGUAAAGUAAAAUAAUUCCUGUUAUUUUUUUCUGUCCGAAAUAAGUAUGGAGGAUAUGUUUUUAAAAAUUUAUGAGUUAAUUGAAAUAUCCAUAUACAACAGAGGAUUGAGCAUCA
B3: chr5:38481646:38481747:-|CDS|ENSG00000113594|unk|total|mutant (ssRNA)
RNA: GGGAGUUCUACAGUCCGACGAUCCAGACCUCAGGCCAAUGUAAAUACAUGGAAUUCCGUGUCUCCAGACUCUCCCCGAUCCACCGACAGCAACAGUGAGAUUGUCUCAUUUGGAAGUCCAUGCUCCAUUAAUUCCCGACAAUUCAACAGAGGAUUGAGCAUCA
B4: chr13:69700593:69701701:-|three_prime_utr|ENSG00000150361|control|control|control (ssRNA)
RNA: GGGAGUUCUACAGUCCGACGAUCUUGAAUGGCAAGAAUGAGAACUUCCAGAGAUGAAAACUCUUCAAGAACAAGGAUCUCUGUAGCGUUACCUACUGAUGUUGAAAGAGUUAGUAGAUCAAACAGAAUAGUAGGAAACAAGAACAACAGAGGAUUGAGCAUCA
B5: ENSG00000198589:be:win_251|CDS|ENSG00000198589|bound_else_gene|NA|bound_elsewhere_windowed (ssRNA)
RNA: GGGAGUUCUACAGUCCGACGAUCUCAUUAUCCAAGAAGGUGAGAGUAUUAACUGCAUGGUGGACCUACUGGAAAAAUGUGACAUUACGUGCCAAGCAGAAGUCUGGAGCAUGUUUACAGCCAUUCUGAAGAAAAGCAUACGGACAACAGAGGAUUGAGCAUCA
B6: chr11:27368498:27368690:-|CDS|ENSG00000205213|msi1|FALSE|unique (ssRNA)
RNA: GGGAGUUCUACAGUCCGACGAUCACCCCUUUGUUUGCCAUUUCCUACAGGUGAAACGCCAUCAUUAGGAUUCACUGUAACGUUAGUGCUAUUAAACUCACUAGCAUUUUUAUUAAUGGCCGUUAUCUACACUAAACUAUACUGCAACAGAGGAUUGAGCAUCA
B7: chr7:123692404:123692516:-|CDS|ENSG00000106299|unk|FALSE|unique (ssRNA)
RNA: GGGAGUUCUACAGUCCGACGAUCCCUGCCUUCUGAUGGGGACCAUCAGGUUCCAACUACUGCAGGAAACAAAGCAGCUCUUUUAGAUCAAAUUAGAGAGGGUGCUCAGCUAAAAAAAGUGGAGCAGAACAGUCGGCCAGUGUCCAACAGAGGAUUGAGCAUCA
B8: chr5:139396562:139396955:-|CDS|ENSG00000170469|control|control|control (ssRNA)
RNA: GGGAGUUCUACAGUCCGACGAUCAGGGGUCCACAAGGUGGGGGCUUGUAGCCUAGGGGAGGAGCUGGGUCUUUGUUGUCUGGUAGGCACCACCGCUUCCUUUGGGUAUUUAAUCCCUUCCUAUAUAAACAGCCCUGGUUACCCCAACAGAGGAUUGAGCAUCA
B9: chr11:101473508:101473773:-|CDS|ENSG00000137672|control|control|control (ssRNA)
RNA: GGGAGUUCUACAGUCCGACGAUCUCCUCAAAUAAUAUCUGAAGGUCUUUAUGCAAUUGCUGUAGUUUUAAGUUUCUCUAGGAUAGCUUAUAUUUUACCAGCAAAUGAAAGCUUUGGACCUCUGCAGAUAUCACUUGGAAGAACCAACAGAGGAUUGAGCAUCA
B10: chr8:94436494:94436868:-|CDS|ENSG00000265817|control|control|control (ssRNA)
RNA: GGGAGUUCUACAGUCCGACGAUCAAUAGUAGAAAAGAAUAGAUGUUGGGAUAUCAUAGCAGUUAACUAUAAUGCAAUUGGAGUAGACCGCCCUCCUCGAACAGCACAGGGCCUACGCACCCUUUAUAAAAGGCUCAAAGAAUACAACAGAGGAUUGAGCAUCA
B11: ENSG00000070961:be:win_6101|3pUTR|ENSG00000070961|bound_else_gene|NA|bound_elsewhere_windowed (ssRNA)
RNA: GGGAGUUCUACAGUCCGACGAUCUAAAGAUCUUGGAUCCCAUUAUAUAGUAUGUAUAGCUGAAAUCUGUAAUUCAAUCACUUUUUCUCUUUUAUCCUCUAACCAAAAAAUUGUUUAAUUUUGCAUCCCAAAUGUUUUUAAUCUCAACAGAGGAUUGAGCAUCA
B12: chr10:113908677:113908778:+|3pUTR|ENSG00000196865|unk|total|mutant (ssRNA)
RNA: GGGAGUUCUACAGUCCGACGAUCAGCUAUGCUCCUUACUUACUUCUUUUAUUAUAAACAAAUUCCUUUGCUUUGGCUGAUACCCGCUGAGUCAUUGAUCAUCAUUGGUACCAUGAUAUUGUAAUCUAUGCUGCUAUUUGGCACCAACAGAGGAUUGAGCAUCA
B13: chr10:92030311:92030412:+|3pUTR|ENSG00000095564|unk|FALSE|unique (ssRNA)
RNA: GGGAGUUCUACAGUCCGACGAUCAUAUAAGAUUGAAACUGUAAAAUAUAUGCAACUGUGUGUUAUUUGUAGGAAAUGGUCACUAGAAAGAGCAAAAGAUUAUUCAGGUAUACAGGUUUUUUUUCAUUGUUUAGGAUUUUAACUCAACAGAGGAUUGAGCAUCA
B14: chr1:229632307:229632408:+|CDS|ENSG00000135763|unk|total|mutant (ssRNA)
RNA: GGGAGUUCUACAGUCCGACGAUCAUUUUAUAAGAAAAAGCUUGAACUGAAGGAAGAUAUUGUUGAAAGGCUUUGGAUCUAUACCGAUAACAUUUUACACCGCAGAAAAUUGCAGAAUCUCCUCAAGAAUGGAAAGACCAUUAACAACAGAGGAUUGAGCAUCA
B15: ENSG00000070961:be:win_6151|3pUTR|ENSG00000070961|bound_else_gene|NA|bound_elsewhere_windowed (ssRNA)
RNA: GGGAGUUCUACAGUCCGACGAUCCAAUCACUUUUUCUCUUUUAUCCUCUAACCAAAAAAUUGUUUAAUUUUGCAUCCCAAAUGUUUUUAAUCUUUGUAUAUUUUUUAAAAAUCCUUUUCUCCUCAUCAUUGCCUUUUUUGUGGCAACAGAGGAUUGAGCAUCA
B16: chr6:75256125:75256201:-|CDS_3pUTR|ENSG00000112697|msi1_unk|FALSE|overlapping (ssRNA)
RNA: GGGAGUUCUACAGUCCGACGAUCUUUGGGGAUUGCUUACAUCGCUGUUGGAUCCAUCUCCUUCCUUCUGGGAGUUGUACUGCUAGUAAUUAAUCAUAAAUAUAGAAACAGUAGUAAUACAGCUGACAUUACCAUUUAAUUUUACAACAGAGGAUUGAGCAUCA
B17: chr5:113019263:113019364:+|3pUTR|ENSG00000172795|msi1|FALSE|unique (ssRNA)
RNA: GGGAGUUCUACAGUCCGACGAUCCUCAACUGUGAAUGAAAUUUAGAAAGAUAAUUCUUCAGCAGUUGGUUGAUUAGAUGGGUUAGUGCUUUUGGAAUAUAUAACAGUAGACUUGUAUUCUUUAUGCACUAUACAUAUGAUACGCAACAGAGGAUUGAGCAUCA
B18: chr6:75256125:75256201:-|CDS_3pUTR|ENSG00000112697|msi1_unk|total|mutant (ssRNA)
RNA: B16 RNA with U83C, A84C, U102C, A103C, U111C, A112C
B19: chr1:113764432:113764533:-|3pUTR|ENSG00000081019|msi1|total|mutant (ssRNA)
RNA: GGGAGUUCUACAGUCCGACGAUCAAAAUAUUCUGAAACCGGUUAAAUCUUAUAUAAAUAUUACUUUGUGCAAUAUUGUUGUGCCGUUAAAUGCAUAUCCGCAAAGUACCGAGGUCACUGUGUAAACCGACCGAAAAGUAACCACAACAGAGGAUUGAGCAUCA
B20: chr1:113764432:113764533:-|3pUTR|ENSG00000081019|msi1|FALSE|bound_elsewhere (ssRNA)
RNA: B19 RNA with C38U, C39A, C83U, C84A, C98U, C99A, C108U, C109A, C130U, C131A

Residue numbers refer to the chain shown, from its start. In all, about 5,800 sequences were measured (“enrichment r”: median about 0.54, highest 2% from about 16 on). The entries come from a sample that favours the highest values as a whole.

The target of this experiment is MSI1 full-length (mouse, UniProt Q61474 1-362). Description: nsRBNS (natural sequence RNA bind-n-seq); RBNS binding buffer (assumed for nsRBNS): 25 mM Tris pH 7.5, 150 mM KCl, 3 mM MgCl2, 0.01% Triton X-100, 500 ug/ml BSA, 20 U/ml SUPERase-In, 4 C; UNK is unkempt and MSI1 is Musashi-1; names of the RNAs are library labels; protein concentration not given here; high values mean tight binding.
MSI1 full-length, sequence (Q61474 whole entry): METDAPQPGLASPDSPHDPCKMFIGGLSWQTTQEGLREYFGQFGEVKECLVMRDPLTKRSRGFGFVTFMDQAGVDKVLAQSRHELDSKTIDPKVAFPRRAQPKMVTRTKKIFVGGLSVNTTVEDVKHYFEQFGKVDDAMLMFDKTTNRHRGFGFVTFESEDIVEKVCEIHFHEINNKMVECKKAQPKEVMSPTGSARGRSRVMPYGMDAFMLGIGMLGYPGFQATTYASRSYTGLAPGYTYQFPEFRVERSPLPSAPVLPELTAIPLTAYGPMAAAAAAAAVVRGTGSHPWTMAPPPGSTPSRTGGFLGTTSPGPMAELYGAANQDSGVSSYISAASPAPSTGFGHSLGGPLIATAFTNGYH
Molecule B1 had a binding signal of 0.365 enrichment R.
The same measure for B2: 0.651 enrichment R; for B3: 0.459 enrichment R; for B4: 4.13 enrichment R.
The same measure for B5: 0.303 enrichment R.
The molecule B6 came in with a binding signal of 1.09 enrichment R.
The same measure for B7: 0.703 enrichment R; for B8: 1.74 enrichment R; for B9: 1.39 enrichment R.
For the molecule B10, the binding signal came to 28.2 enrichment R.
The same measure for B11: 30 enrichment R.
On to B12, for which the binding signal was found to be 3.24 enrichment R.
Take B13: the binding signal is 6.54 enrichment R.
The same measure for B14: 0.623 enrichment R; for B15: 3.25 enrichment R; for B16: 18.4 enrichment R.
The same measure for B17: 1.92 enrichment R.
As to B18, the binding signal was 0.387 enrichment R.
The same measure for B19: 0.583 enrichment R; for B20: 51.3 enrichment R.
